# Experimental data as given in PubChem BioAssay AID2116 (The Scripps Research Institute Molecular Screening Center, 2009).
# The source made the active and inactive calls. The rule behind the calls is not given here.
# Molecular target: Mucolipin-2 (Homo sapiens) (UniProt Q8IZK6)
# Test: TRPML3 and TRPML2 channel agonists, cell-based, patch clamp, Fura-2 profiling panel (AID 2116)
# Conditions: HEK293 cells, TRPML2 Fura-2 Imaging; at 10 µM; stronger effect = higher value
row,SMILES,activation
1,O=S(=O)(Nc1ccccc1N1CCCCC1)c1ccc(Cl)s1,< 1% (inactive)
2,O=S(=O)(NC1CCCCC1N1CCOCC1)c1ccc(Cl)cc1 (stereo not given),54.5% (active)
3,Cc1ccc(S(=O)(=O)Nc2ccccc2-c2ccccc2)cc1,< 1% (inactive)
4,O=S(=O)(Nc1ccccc1N1CCOCC1)c1ccc(Cl)s1,7.14% (inactive)
5,Cc1ccc(N2CCN(S(=O)(=O)N3CCCCC3)CC2)c(C)c1,23.5% (active)
